Activity calls are given as the source filed them. How the source made its calls: active means hit-call score of the fitted dose curve at least 0.9, where 1 is the maximum; inactive means score below 0.9.
biological target: human Adenosine Transporter, SLC29A1 (gene 2030) (UniProt Q99808); assay: ERF_TW_TR_hSLC35B3: Eurofins (ERF) Transporter Radioligand Binding LeadHunter Assay for human Adenosine Transporter Antagonism
Experimental: ERF_TW_TR_hSLC35B3 is a biochemical, single-readout assay that uses extracted gene-proteins in a cell-free assay. Measurements were taken 1 hour after chemical dosing in a 96-well plate. See Adenosine Human Transporter Binding (Antagonist Radioligand) Assay, Panlabs.ERF_TW_TR_hSLC35B3 is an assay component calculated from the ERF_TW_TR_hSLC35B3 assay. It is designed to measure radioligand binding using a type of binding reporter as detected by scintillation counting with radiometry technology.Data from the assay component ERF_TW_TR_hSLC35B3 was analyzed at the assay endpoint, ERF_TW_TR_hSLC35B3, in the positive analysis fitting direction relative to DMSO as the negative control and baseline of activity. Using a type of binding reporter, loss-of-signal activity can be used to understand changes in transporter binding as they relate to gene SLC29A1. To generalize the intended target to other relatable targets, this assay endpoint is annotated to the transporter intended target family, where the subfamily is nucleoside transporter.
This assay measures binding of [3H]Nitrobenzylthioinosine to sites associated with the transporter of adenosine. Human adenosine transporter membranes are prepared in Tris-HCl buffer pH 7.4. A 24 ug aliquot of membrane is incubated with 0.5 nM [3H]Nitrobenzylthioinosine for 60 minutes at 25C. Non-specific binding is estimated in the presence of 5 uM nitrobenzylthioinosine. Membranes are filtered and washed, the filters are then counted to determine [3H]Nitrobenzylthioinosine specifically bound. Compounds are screened at 10 uM.Test Sample Requirements: Minimum for 1) Screen: 25 ul of 10 mM stock -OR- 1 mg (pre-weighed). 2) Dose Response: 60 ul of 10 mM stock -OR- 1 mg (pre-weighed).

Chain of human Adenosine Transporter, SLC29A1 (gene 2030) (Q99808 whole entry, looked up): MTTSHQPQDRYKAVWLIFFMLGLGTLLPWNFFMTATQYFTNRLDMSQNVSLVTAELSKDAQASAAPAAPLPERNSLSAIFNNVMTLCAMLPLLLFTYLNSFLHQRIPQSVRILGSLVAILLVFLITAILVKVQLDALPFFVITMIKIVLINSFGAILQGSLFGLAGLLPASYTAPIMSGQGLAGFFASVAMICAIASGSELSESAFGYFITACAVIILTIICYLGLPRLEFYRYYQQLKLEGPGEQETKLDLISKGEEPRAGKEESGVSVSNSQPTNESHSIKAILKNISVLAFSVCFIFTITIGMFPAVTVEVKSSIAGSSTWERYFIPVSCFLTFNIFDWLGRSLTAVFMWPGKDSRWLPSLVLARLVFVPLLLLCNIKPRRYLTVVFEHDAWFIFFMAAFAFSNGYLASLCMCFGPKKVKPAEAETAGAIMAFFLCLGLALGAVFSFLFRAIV

AC50, active:
COc1cc(CCC(=O)CC(=O)CCc2ccc(O)c(OC)c2)ccc1O 0.574 µM
COc1cc(/C=C/C(=O)CC(=O)/C=C/c2ccc(O)c(OC)c2)ccc1O 0.098 µM
O=C(/C=C/c1ccc(O)cc1)CC(=O)/C=C/c1ccc(O)cc1 0.153 µM
